Our source for the Potency, outcome and activity change, positive = activation values is PubChem BioAssay (Tox21).

Several values for one entry are separate records, joined by “and”; a condition that tells them apart may be missing. Identical values can stand only once. Inconclusive results are not listed. Some structures have more than one record in an assay (separate samples or runs), and their calls can disagree. Activity calls are given as the source filed them. Unless noted, the call rests on the fitted dose curve; in most records, active means well fitted curve in the direction sought with a large enough effect in the repeat runs; inconclusive means weak or mixed curves; inactive means no such curve, though single readings can be large; an effect the other way counts as inactive or inconclusive.

For test [1], the target named is Luciferin 4-monooxygenase (Photinus pyralis) (UniProt P08659). As to the kind of experiment: qHTS assay to identify small molecule inhibitors of firefly luciferase (AID 1224835). Further: nearly all actives have a fitted effect of over 25% in size. Further: potency means the concentration at half of the fitted maximal effect. A digest of the protocol: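 Biochemical qHTS: compounds run as interplate titrations against purified firefly enzyme, with D-luciferin and ATP each at its KM concentration. Light output recorded by CCD imaging.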
Sequence of Luciferin 4-monooxygenase (Photinus pyralis) (P08659 whole entry, looked up): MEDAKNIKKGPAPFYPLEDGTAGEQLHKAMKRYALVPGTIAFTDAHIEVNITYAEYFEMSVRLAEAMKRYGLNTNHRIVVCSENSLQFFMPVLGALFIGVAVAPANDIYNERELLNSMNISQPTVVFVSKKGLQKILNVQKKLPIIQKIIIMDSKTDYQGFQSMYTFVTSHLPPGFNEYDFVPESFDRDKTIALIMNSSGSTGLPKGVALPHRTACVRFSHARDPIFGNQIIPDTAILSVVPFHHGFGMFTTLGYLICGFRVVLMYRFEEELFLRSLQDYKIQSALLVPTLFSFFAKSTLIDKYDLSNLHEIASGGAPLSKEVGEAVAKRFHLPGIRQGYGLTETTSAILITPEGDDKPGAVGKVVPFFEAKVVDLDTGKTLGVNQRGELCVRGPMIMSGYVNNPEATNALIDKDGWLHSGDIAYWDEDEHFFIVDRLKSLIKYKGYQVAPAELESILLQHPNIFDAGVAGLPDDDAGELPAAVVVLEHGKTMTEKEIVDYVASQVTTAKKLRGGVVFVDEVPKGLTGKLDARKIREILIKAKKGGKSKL
Background: In qHTS, concentration-response curves come from the screen itself.

Test [2] in a line: qHTS assay to identify small molecule agonists of the constitutive androstane receptor (CAR) signaling pathway - cell viability counter screen (AID 1224836). Further: nearly all actives have a fitted effect of over 45% in size. Further: potency means the concentration at half of the fitted maximal effect. A digest of the protocol:
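HepG2 cells stably carrying hCAR and a CYP2B6-2.2kb reporter were plated 4 h, then given compounds at 15 concentrations plus PK11195 (final 0.75 uM). After 23 h at 37 C, viability was read by CellTiter-Fluor fluorescence.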

The target in test [3] is Nuclear receptor subfamily 1 group I member 3 (Homo sapiens) (UniProt Q14994). The experiment in a line: qHTS assay to identify small molecule agonists of the constitutive androstane receptor (CAR) signaling pathway (AID 1224839). Further: nearly all actives have a fitted effect of over 15% in size. Further: potency means the concentration at half of the fitted maximal effect.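 On activation: HepG2 cells stably carrying human CAR and a CYP2B6 luciferase reporter.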 A digest of the protocol:
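HepG2 cells stably expressing hCAR and a CYP2B6-2.2kb luciferase reporter were treated with compounds at 15 concentrations plus 0.75 uM PK11195 (final) for 24 h at 37 C; luminescence was read after ONE-Glo addition.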

Test [4] can be described thus: qHTS assay to identify small molecule antagonists of the estrogen related receptor signaling pathway with the pleiotropic PPARgamma coactivator (PGC) from Tox21 10K library - cell viability counter screen (AID 1224840; active means well fitted cell-killing curve with a large enough effect in the repeat runs, not every such curve was filed as active; further: nearly all actives have a fitted effect of over 40% in size; further: potency means the concentration at half of the fitted maximal effect). A digest of the protocol: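 Viability counter screen, PGC/ERR cells: 17.5 h compound exposure at 37 C, CellTiter-Fluor fluorescence endpoint.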
Test [5] concerns the target Thyrotropin receptor (Homo sapiens) (UniProt P16473). As to the kind of experiment: qHTS assay to identify small molecule agonists of the thyroid stimulating hormone receptor (TSHR) signaling pathway (AID 1224843; calls by dose curve; further: nearly all actives have a fitted effect of over 45% in size). A digest of the protocol:
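Agonist-mode screen: TSHR HEK293 cells received test chemicals for half an hour at room temperature, then HTRF cAMP detection reagents for one hour prior to fluorescence measurement. Each chemical ran as a 15-concentration series, triplicated.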

Test [6] can be described thus: qHTS assay to identify small molecule agonists of the hypoxia (HIF-1) signaling pathway - cell viability counter screen (AID 1224844; calls by dose curve; further: nearly all actives have a fitted effect of over 50% in size; further: potency means the concentration at half of the fitted maximal effect). In short, it runs like this: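 Same wells as the HIF-1 reporter screen; ME-180 cells carrying HRE-bla, 17 hr treatment at 37C; CellTiter-Glo luminescence read after 30 min at room temperature.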
Test [7] can be described thus: qHTS assay to identify small molecule agonists of H2AX (AID 1224845; active means well fitted activation curve with a large enough effect in the signal ratio in the repeat runs, not every such curve was filed as active; the % refers to the signal ratio). A digest of the protocol:
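Wild-type CHO-K1 cells, plated overnight, exposed 3hr at 37C to 15 concentrations (0.76% DMSO final). Lysed, then HTRF anti-pH2AX (S139) cryptate and anti-H2AX-d2 antibodies, 24 hr room temperature; 665/620 nm emission read.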

The nature of test [8]: qHTS assay to identify small molecule agonists of the hypoxia (HIF-1) signaling pathway (AID 1224846; active means well fitted activation curve with a large enough effect in the signal ratio in the repeat runs, not every such curve was filed as active; the % refers to the signal ratio). In short, it runs like this:
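In ME-180 cells bearing an HRE-bla construct, 17 h treatment with DMSO-dissolved compounds at 37C was followed by CCF4-AM loading to quantify reporter induction.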

Test [9] is described as follows: qHTS assay to identify small molecule agonists of H2AX - cell viability counter screen (AID 1224847; calls by dose curve; further: nearly all actives have a fitted effect of over 30% in size; further: potency means the concentration at half of the fitted maximal effect). In short, it runs like this: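 Wild-type CHO-K1 cells (10% FBS medium) were plated overnight at 37C, exposed to compounds at 15 concentrations for 3 hr at 37C (0.76% DMSO final), and viability was read as CellTiter-Glo luminescence after 30 min at room temperature.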

A short description of test [10]: qHTS RealTime-Glo MT Cell Viability Assay in HepG2 cells - 24 hour (AID 1224867). Further: nearly all actives have a fitted effect of over 50% in size. A digest of the protocol:
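qHTS, HepG2, 600 cells/well, RealTime-Glo (NanoLuc + prosubstrate) added with cells; 5 h preincubation; DMSO compound addition; 37 C; luminescence at 0/8/16/24/32/40 h.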

Test [11] in a line: qHTS RealTime-Glo MT Cell Viability Assay in HEK293 cells - 32 hour (AID 1224868). Further: nearly all actives have a fitted effect of over 50% in size. Further: potency means the concentration at half of the fitted maximal effect. A digest of the protocol:
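Assay medium contained NanoLuc luciferase plus cell-permeant prosubstrate, added with HEK293 cells at 600 cells/well. After 5 h at 37 C/5% CO2 compounds were added; plates stayed at 37 C for 40 h with serial luminescence reads.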

A short description of test [12]: A CellTox Green Cytotoxicity Assay to monitor cytotoxicity in HEK293 cells - 0 hour (AID 1224869). Further: nearly all actives have a fitted effect of over 50% in size. Further: potency means the concentration at half of the fitted maximal effect. In short, it runs like this:
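Homogeneous no-lysis format: HEK293 cell suspension mixed with CellTox Green reagent, seeded, incubated 5 h at 37 C/5% CO2, then dosed by pintool with compound in DMSO.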

The nature of test [13]: qHTS assay to identify small molecule antagonists of the estrogen related receptor (ERR) signaling pathway from Tox21 library - cell viability counter screen (AID 1224834). Further: nearly all actives have a fitted effect of over 30% in size. Further: potency means the concentration at half of the fitted maximal effect. A digest of the protocol:
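In this quantitative HTS format, ERR cells receive compounds in DMSO and are incubated for 17.5 h at 37 C. Live-cell protease activity is then detected with CellTiter-Fluor.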

A short description of test [14]: qHTS assay to identify small molecule antagonists of the constitutive androstane receptor (CAR) signaling pathway - cell viability counter screen (AID 1224837). Further: nearly all actives have a fitted effect of over 45% in size. In short, it runs like this:
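In quantitative HTS format, compounds at 15 concentrations were applied to HepG2 cells double-transfected with hCAR and CYP2B6-2.2kb under 50 nM CITCO stimulation; live-cell protease activity was read after 23 hr via CellTiter-Fluor.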

Test [15] can be described thus: qHTS assay to identify small molecule antagonists of the estrogen related receptor signaling pathway with the pleiotropic PPARgamma coactivator (PGC) from Tox21 10K library (AID 1224841; call rule not given here; further: potency means the concentration at half of the fitted maximal effect). A digest of the protocol: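 In the PGC/ERR line, DMSO solutions of test chemicals are pin-delivered to 2,000 cells/well six hours after dispensing. Following eighteen hours' incubation, One-Glo reagent is added and luminescence recorded.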

Test [16] is described as follows: qHTS assay to identify small molecule agonists of the estrogen related receptor signaling pathway with the pleiotropic PPARgamma coactivator (PGC) from Tox21 10K library (AID 1224842). Further: nearly all actives have a fitted effect of over 15% in size. A digest of the protocol: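 PGC/ERR reporter cell line, 2,000 cells per well, incubated 6 h at 37 C before 23 nL compound in DMSO was added. After 18 h at 37 C, One-Glo luminescence read following 30 min at room temperature.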

Test [17] in a line: qHTS assay to identify small molecule antagonists of the estrogen related receptor (ERR) signaling pathway from Tox21 library (AID 1224848). Further: nearly all actives have a fitted effect of over 50% in size. Further: potency means the concentration at half of the fitted maximal effect. A digest of the protocol: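 Quantitative high-throughput format: ERR reporter cells (2,000/well) pre-incubated 6 h, treated 18 h at 37 C with compounds in DMSO alongside positive and negative controls, then read by ONE-Glo luminescence.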

Test [18] can be described thus: qHTS assay to identify small molecule agonists of the estrogen related receptor (ERR) signaling pathway from Tox21 library (AID 1224849; calls by dose curve; further: nearly all actives have a fitted effect of over 15% in size). The following applies: ERR reporter cell line, ONE-Glo luciferase, 18 h; at 92.4 µM (top of the series). In short, it runs like this: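 Reporter cells (ERR, NTP source) treated with Tox21 10K compounds 18 h, 37 C. Readout: ONE-Glo luminescence, 30 min RT.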

Test [19] addresses Nuclear receptor subfamily 1 group I member 3 (Homo sapiens) (UniProt Q14994). The experiment in a line: qHTS assay to identify small molecule antagonists of the constitutive androstane receptor (CAR) signaling pathway (AID 1224838). Further: nearly all actives have a fitted effect of over 40% in size. In short, it runs like this:
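CITCO-stimulated (50 nM final) HepG2 cells stably transfected with hCAR and CYP2B6-2.2kb luciferase were exposed to compounds at 15 concentrations for 24 h at 37 C/5% CO2. A luciferase reagent was added and luminescence recorded after 30 min.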
On the % scale 0 is the no-effect control and ±100 the full control effect.

Sequence of Thyrotropin receptor (Homo sapiens) (P16473 whole entry, looked up): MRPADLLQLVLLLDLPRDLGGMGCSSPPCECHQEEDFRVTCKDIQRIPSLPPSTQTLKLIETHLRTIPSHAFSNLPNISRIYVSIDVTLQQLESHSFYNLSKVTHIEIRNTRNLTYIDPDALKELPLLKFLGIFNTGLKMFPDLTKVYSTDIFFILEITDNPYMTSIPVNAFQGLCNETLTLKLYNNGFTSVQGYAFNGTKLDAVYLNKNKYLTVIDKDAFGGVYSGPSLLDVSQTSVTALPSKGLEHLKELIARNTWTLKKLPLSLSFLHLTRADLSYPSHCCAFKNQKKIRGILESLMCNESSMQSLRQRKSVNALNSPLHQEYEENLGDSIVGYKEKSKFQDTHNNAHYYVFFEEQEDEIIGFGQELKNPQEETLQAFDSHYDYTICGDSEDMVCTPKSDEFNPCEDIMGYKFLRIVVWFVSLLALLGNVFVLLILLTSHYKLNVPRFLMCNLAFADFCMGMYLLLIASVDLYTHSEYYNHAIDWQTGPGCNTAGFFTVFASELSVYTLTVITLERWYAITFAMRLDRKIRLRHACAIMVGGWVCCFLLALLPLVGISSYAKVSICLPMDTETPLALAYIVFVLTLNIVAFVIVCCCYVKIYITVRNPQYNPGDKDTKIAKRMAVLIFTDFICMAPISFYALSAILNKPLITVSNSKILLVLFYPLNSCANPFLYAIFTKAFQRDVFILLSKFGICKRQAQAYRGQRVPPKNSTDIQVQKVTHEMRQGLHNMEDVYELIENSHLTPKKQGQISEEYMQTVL
Sequence of Nuclear receptor subfamily 1 group I member 3 (Homo sapiens) (Q14994 whole entry, looked up): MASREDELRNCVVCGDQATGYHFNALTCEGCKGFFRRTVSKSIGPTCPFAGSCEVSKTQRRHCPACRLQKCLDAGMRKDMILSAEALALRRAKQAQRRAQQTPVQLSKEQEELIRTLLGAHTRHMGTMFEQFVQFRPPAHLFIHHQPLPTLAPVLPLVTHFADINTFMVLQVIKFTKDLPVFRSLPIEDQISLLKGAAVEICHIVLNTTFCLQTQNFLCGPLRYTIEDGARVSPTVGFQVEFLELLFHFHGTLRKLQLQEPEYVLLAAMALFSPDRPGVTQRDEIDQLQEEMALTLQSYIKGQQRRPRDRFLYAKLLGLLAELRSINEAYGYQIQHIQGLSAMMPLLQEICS

Consider `CC1COc2ccccc2N1C(=O)C(Cl)Cl` (stereo not given), for which the Potency result in test [1], in [4], in [5], in test [6], in [7] and in [9] was “inactive” throughout. Also, the Potency entry in test [10], in test [11] and in [12] was “inactive” in each case. Also, the Potency in test [2] is 27.3 µM (active); in test [3], 48.5 µM (active). Further, the compound was classed as inactive in test [8].

For the compound `Cc1cc(O)cc(C)c1Cl`, the Potency result in [13], in test [1], in test [2], in test [14], in test [4] and in test [5] was “inactive” each time. The Potency entry in [6], in [7], in test [9], in test [10] and in test [12] was “inactive” each time. Moreover, in test [8], the outcome was inactive.

For the compound `CC(=O)[C@@]1(O)CC[C@H]2[C@@H]3CCC4=CC(=O)CC[C@]4(C)[C@H]3CC[C@@]21C`, the Potency entry in [13], in test [1], in test [4], in [5], in test [6] and in [7] was “inactive” each time. Moreover, the Potency entry in test [9], in [10] and in test [12] was “inactive” in each case.

As to `Clc1cc(Cl)c(Cl)cc1Cl`, the Potency result in [13], in test [1], in test [2], in test [14], in test [4] and in test [15] was “inactive” each time. Besides, the Potency entry in test [16], in test [6], in test [7], in test [9], in test [17] and in [10] was “inactive” throughout. The Potency result in [11] and in [12] was “inactive” in each case. Also, the result in test [8] was inactive. In test [18], the activity change, positive = activation was 6.69% (inactive) and 12.5% (inactive).

Regarding `Nc1c(S(=O)(=O)O)cc(Br)c2c1C(=O)c1ccccc1C2=O`, the Potency entry is “inactive and 24.3 µM (active)” in test [13]; 35.6 µM (active) in test [1]. Also, the Potency result in test [4], in test [5], in test [6], in [10] and in test [12] was “inactive” throughout. The compound was called inactive in test [8].

For the compound `NC(=O)NNc1ccccc1`, the Potency entry in [13], in [2], in test [14], in [19], in test [3] and in test [4] was “inactive” each time. For the same compound, the Potency result in [5], in test [6], in test [7], in [9], in [10] and in [11] was “inactive” each time. Also, the Potency entry in test [12] was “inactive”. Also, the outcome in test [8] was inactive.

Take `CC(C)(C)C(=O)C1C(=O)c2ccccc2C1=O`: the Potency in test [13] is 60.5 µM (active) and 43.3 µM (active); in test [1], 31.4 µM (active); in test [4], 48.1 µM (active) and inactive. Further, the Potency result in test [19], in test [5], in test [6], in test [10], in [11] and in test [12] was “inactive” each time. Besides, in test [8], the result was inactive.

For the compound `CCCCC(CC)COC(=O)CCCCCCCC(=O)OCC(CC)CCCC` (stereo not given), the Potency in [13] was 17.2 µM (active) and inactive; in [4], 8.63 µM (active) and inactive; in [15], 24.3 µM (active) and inactive; in [17], 7.7 µM (active) and inactive; in [11], 6.17 µM (active) and inactive; in test [12], 54.9 µM (active) and inactive. For the same compound, the Potency entry in test [1], in test [3], in test [16], in test [5], in test [6] and in [7] was “inactive” throughout. For the same compound, the Potency result in [9] and in test [10] was “inactive” each time. For the same compound, the result in test [8] was inactive. Moreover, the activity change, positive = activation in [18] is -81.2% (inactive) and -2.38% (inactive).

In the case of `Oc1ccc2ccccc2c1`, the Potency entry in [13], in [2], in test [14], in test [4], in test [5] and in test [7] was “inactive” in each case. The Potency entry in test [9], in test [10], in [11] and in test [12] was “inactive” in each case. The Potency in [6] was 35.5 µM (active). Besides, in test [8], the outcome was inactive.

Turning to `CC(C)Cc1ccccc1`, the Potency result in [13], in test [1], in test [2], in test [14], in test [4] and in [5] was “inactive” each time. The Potency result in [6], in test [7], in test [9], in test [10] and in test [12] was “inactive” throughout. The compound was called inactive in test [8].

For `Cc1cc(NS(=O)(=O)c2ccc(N)cc2)no1`, the Potency entry in [13], in test [2], in test [14], in test [19], in [3] and in test [4] was “inactive” throughout. Also, the Potency result in test [5], in test [6], in test [10] and in test [12] was “inactive” each time.

For the compound `O=[N+]([O-])c1cc(N(CCO)CCO)ccc1NCCO`, the Potency is 48.5 µM (active) in [13]; 28.2 µM (active) and 39.9 µM (active) in [1]; 50.4 µM (active) and 50.5 µM (active) in [9]. Besides, the Potency entry in [14], in test [4], in test [6], in [10], in test [11] and in test [12] was “inactive” throughout. Further, the compound was classed as inactive in [8].

In the case of `COCC(=O)O`, the Potency result in test [13], in test [1], in test [2], in test [14], in test [4] and in [5] was “inactive” throughout. Moreover, the Potency entry in test [6], in test [7], in test [10], in [11] and in test [12] was “inactive” each time. Further, in [8], the compound was classed as inactive.

On to `C=C(C)C(=O)OCCC[Si](OC)(OC)OC`, for which the Potency result in [13], in test [1], in test [2], in test [14], in test [4] and in test [5] was “inactive” each time. For the same compound, the Potency result in [6], in test [7], in [9], in test [10] and in test [12] was “inactive” in each case. In test [8], the compound was called inactive.
